High-throughput results from PubChem.
Shown are actives, neighbours in structure and some others; about 4% of the full set was active somewhere.
HIF-2a block: HIF-2a inhibition; AID 624352; 360,000 compounds, 0.72% hits; 786-0 RCC cells HIF-2a reporter, luciferase luminescence, overnight; inhibition, % at 18.8 µM;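 active means inhibition of the luminescence signal of 40% or more relative to plate controls, in a single-dose primary screen at 18.75 µM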
Peg3 promoter: inhibitors of Peg3 promoter | HeLa PEG-Prom luciferase reporter, luminescence, overnight | inhibition, % at 20 µM | 360,000 compounds, 1.7% hits;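 active means inhibition of at least 50% at 20 µM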
MITF TRPM1 inh: reduces MITF-dependent TRPM1 promoter luciferase signal. SK-MEL-5 TRPM1 promoter luciferase, 24 h. inhibition, % at 12.5 µM. 330,000 compounds, 0.83% hits. AID 488899;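 active means mean inhibition across replicates of 60% or more, whatever share of single replicates reaches that level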
EBV LMP1 NFkB: Epstein-Barr LMP1 NF-kappaB reporter inhibition | LMP1-induced NF-kappaB luciferase reporter cells, luminescence | inhibition, % at 12.5 µM | 350,000 compounds, 0.69% hits | AID 504558; in the data active means inhibition above about 41%;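 further: 0% = neutral control wells and 100% = reference inhibitor control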
TROY signal inh: inhibitors of TROY-dependent NF-kB signaling; Q293 LMP1-TROYcd NF-kB luciferase reporter, 4 h; inhibition, % at 10 µM; 360,000 compounds, 0.98% hits; AID 1347056;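 active means compounds whose plate-normalised and pattern-corrected inhibition of the luciferase reporter signal at the single screening dose is 50% or more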
TWEAK-Fn14 inh: blocks TWEAK-Fn14 interaction in a reporter cell assay | TWEAK-stimulated Fn14 reporter cells, luciferase luminescence, 8 h | inhibition, % at 10 µM | 360,000 compounds, 2% hits | AID 1159606; in the data active means inhibition above about 50%
Mdm2-MdmX confirm: confirmation of inhibitors of human Mdm2/MdmX interaction, set 2 | AID 504601 | inhibition, % at 8 µM | SaOS-2 split-luciferase Mdm2/MdmX complementation, luminescence | shares compounds with HIF-2a block | 740 compounds, 99% hits;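 active means mean inhibition of the luminescence signal across two replicates at or above 26 percent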
Target sequence (O15151 whole entry, looked up): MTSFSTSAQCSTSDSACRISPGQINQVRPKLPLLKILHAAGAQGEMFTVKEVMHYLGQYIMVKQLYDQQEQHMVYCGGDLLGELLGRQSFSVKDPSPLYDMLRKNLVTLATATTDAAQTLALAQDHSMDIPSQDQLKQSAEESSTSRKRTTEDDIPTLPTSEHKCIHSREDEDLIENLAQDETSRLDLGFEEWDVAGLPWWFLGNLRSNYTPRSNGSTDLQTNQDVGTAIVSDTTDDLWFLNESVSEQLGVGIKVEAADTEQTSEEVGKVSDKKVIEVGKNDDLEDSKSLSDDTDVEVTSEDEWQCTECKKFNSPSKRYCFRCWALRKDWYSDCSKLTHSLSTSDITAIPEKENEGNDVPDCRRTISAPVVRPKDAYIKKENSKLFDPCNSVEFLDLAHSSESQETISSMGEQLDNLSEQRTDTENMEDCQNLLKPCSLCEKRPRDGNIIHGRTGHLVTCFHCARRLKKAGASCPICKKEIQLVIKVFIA
Target sequence (Q00987 whole entry, looked up): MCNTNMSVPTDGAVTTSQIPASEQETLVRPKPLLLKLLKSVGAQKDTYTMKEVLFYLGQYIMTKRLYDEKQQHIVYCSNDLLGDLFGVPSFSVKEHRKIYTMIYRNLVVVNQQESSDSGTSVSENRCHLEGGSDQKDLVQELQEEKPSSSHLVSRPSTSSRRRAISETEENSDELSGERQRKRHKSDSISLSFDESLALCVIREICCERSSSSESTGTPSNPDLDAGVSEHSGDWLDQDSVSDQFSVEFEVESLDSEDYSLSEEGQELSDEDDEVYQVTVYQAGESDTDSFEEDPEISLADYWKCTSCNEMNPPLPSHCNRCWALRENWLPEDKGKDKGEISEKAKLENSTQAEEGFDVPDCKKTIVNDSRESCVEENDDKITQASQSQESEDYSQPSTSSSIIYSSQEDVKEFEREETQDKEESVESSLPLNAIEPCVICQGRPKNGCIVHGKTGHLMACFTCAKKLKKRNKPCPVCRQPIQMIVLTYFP
HIF-2a conf: confirmation of HIF-2a inhibitors | shares compounds with HIF-2a block | 1,800 compounds, 56% hits | 786-0 RCC cells, HIF-2a luciferase reporter luminescence, overnight | inhibition, % at 18.8 µM;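 active means mean inhibition across four replicates of at least 40 percent at the single tested concentration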
HIF-1a counter: inhibits HIF-1a reporter, a counter-screen for HIF-2a inhibitors | 1,800 compounds, 72% hits | shares compounds with HIF-2a block | MiaPaCa-2 HIF-1a luciferase reporter, desferoxamine, overnight | inhibition, % at 18.8 µM | AID 651589;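 active means mean inhibition of the reporter signal across four replicates at the single tested dose of 50% or more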
The depositor's hits bear a star.

How did CCOc1ccc(C(=O)Nc2cc(NC(=O)c3ccc(OCC)c(Cl)c3)cc(C(=O)O)c2)cc1Cl do in these assays?
HIF-2a block: 3; Peg3 promoter: 4; MITF TRPM1 inh: -14; EBV LMP1 NFkB: -4; TROY signal inh: 43; TWEAK-Fn14 inh: -23

Results for CCS(=O)(=O)c1ncc(Cl)c(C(=O)Nc2ccccc2OC)n1 ?
HIF-2a block: 93*; Peg3 promoter: 104*; MITF TRPM1 inh: 41; EBV LMP1 NFkB: -19; TROY signal inh: 73*; TWEAK-Fn14 inh: 95*; HIF-2a conf: 1; HIF-1a counter: 99*

What do the screens show for `COC(=O)c1cc(=O)n(-c2ccc(F)cc2)c(=Nc2ccc(F)cc2)s1`?
HIF-2a block: 53*; Peg3 promoter: 93*; MITF TRPM1 inh: 16; EBV LMP1 NFkB: 4; TROY signal inh: 29; TWEAK-Fn14 inh: 50*; HIF-2a conf: 66*; HIF-1a counter: 91*

How did O=C(CCN1C(=O)/C(=C/c2ccccc2)SC1=S)N[C@@H](CO)Cc1ccccc1 do in these assays?
HIF-2a block: 50*; Peg3 promoter: 80*; MITF TRPM1 inh: 2; EBV LMP1 NFkB: 10; TROY signal inh: -10; TWEAK-Fn14 inh: -4; Mdm2-MdmX confirm: 98*

Results for CCOC(=O)C1=CCN(S(=O)(=O)c2ccccc2C)C1c1ccc(Cl)c(Cl)c1 (stereo not drawn) ?
HIF-2a block: 23; Peg3 promoter: 39; TROY signal inh: 6; TWEAK-Fn14 inh: 7

Results for CCOc1ccc(NC(=O)c2ccc(F)c(S(=O)(=O)N3CCN(c4ccccn4)CC3)c2)cc1 ?
HIF-2a block: -11; Peg3 promoter: 4; MITF TRPM1 inh: 26; EBV LMP1 NFkB: 18; TROY signal inh: 44; TWEAK-Fn14 inh: 44

Results for Cc1ccc2c(c1)=N/C(=N\c1[nH]c(O)c3ccccc13)N=2 ?
HIF-2a block: 76*; Peg3 promoter: 90*; EBV LMP1 NFkB: -24; TROY signal inh: -51; TWEAK-Fn14 inh: 46; HIF-2a conf: -88; HIF-1a counter: 95*

What do the screens show for `CC1CCN(C(=O)C2CCN(c3ncnc4c3nc3n4CCCCC3)CC2)CC1`?
HIF-2a block: 11; Peg3 promoter: 22; MITF TRPM1 inh: 5; EBV LMP1 NFkB: 7; TROY signal inh: -7; TWEAK-Fn14 inh: 6

What do the screens show for `COc1ccc(C)cc1N1C(=N)/C(=C2/Nc3ccccc3S2)C(c2ccccc2)C1=O` (stereo not drawn)?
HIF-2a block: 83*; Peg3 promoter: 91*; MITF TRPM1 inh: 3; EBV LMP1 NFkB: -4; TROY signal inh: 7; TWEAK-Fn14 inh: 31; HIF-2a conf: -11; HIF-1a counter: 88*

How did CCCNC(=O)c1nnsc1S(=O)(=O)c1ccc(Cl)cc1 do in these assays?
HIF-2a block: 79*; Peg3 promoter: 101*; MITF TRPM1 inh: 86*; EBV LMP1 NFkB: inconclusive; TROY signal inh: 73*; TWEAK-Fn14 inh: 70*; Mdm2-MdmX confirm: 103*; HIF-2a conf: 69*; HIF-1a counter: 57*

How did O=c1cc2oc3cc(O)c(O)cc3c(-c3ccccc3O)c-2cc1O do in these assays?
HIF-2a block: 5; Peg3 promoter: 28; MITF TRPM1 inh: 6; EBV LMP1 NFkB: 12; TROY signal inh: 4; TWEAK-Fn14 inh: 31

What do the screens show for `ClC(Cl)(c1nnnn1-c1ccccc1)c1nnnn1-c1ccccc1`?
HIF-2a block: 52*; Peg3 promoter: 24; MITF TRPM1 inh: 36; EBV LMP1 NFkB: -5; TROY signal inh: 59*; TWEAK-Fn14 inh: 18; HIF-2a conf: 38; HIF-1a counter: 26

How did COc1cc(OC)c(OC)cc1/C=N/NC(=O)c1cccc(S(=O)(=O)N2CCOCC2)c1 do in these assays?
HIF-2a block: 17; Peg3 promoter: 1; MITF TRPM1 inh: 5; EBV LMP1 NFkB: 18; TROY signal inh: 10; TWEAK-Fn14 inh: -14

How did COc1ccc(/C=N/n2cnc3c([nH]c4ccc(F)cc43)c2=O)cc1CN1CCCC1 do in these assays?
HIF-2a block: 10; Peg3 promoter: 91*; MITF TRPM1 inh: 86*; EBV LMP1 NFkB: -12; TROY signal inh: 6; TWEAK-Fn14 inh: -28; Mdm2-MdmX confirm: 100*

How did O=[N+]([O-])c1ccc(O)c(-c2nc(-c3ccccc3)c(-c3cccs3)[nH]2)c1 do in these assays?
HIF-2a block: -4; Peg3 promoter: 34; MITF TRPM1 inh: 27; EBV LMP1 NFkB: 1; TROY signal inh: 37; TWEAK-Fn14 inh: 25; Mdm2-MdmX confirm: 95*

Results for Cc1nn(Cc2ccc([N+](=O)[O-])cc2)c(=O)n1-c1cccc(Cl)c1 ?
HIF-2a block: 11; Peg3 promoter: 4; MITF TRPM1 inh: 11; EBV LMP1 NFkB: 4; TROY signal inh: 30; TWEAK-Fn14 inh: -2

How did COc1ccccc1OCCSc1nc2ccccc2n1CC(N)=O do in these assays?
HIF-2a block: -14; Peg3 promoter: -6; MITF TRPM1 inh: 0; EBV LMP1 NFkB: 8; TROY signal inh: -22; TWEAK-Fn14 inh: 4

Results for O=C(Oc1cccc(Nc2ncnc3ccccc23)c1)c1cccnc1 ?
HIF-2a block: -10; Peg3 promoter: -3; MITF TRPM1 inh: -17; EBV LMP1 NFkB: 4; TROY signal inh: 15; TWEAK-Fn14 inh: 9

Results for CCC(C)c1ccc(NC(=O)COC(=O)CCNC(=O)c2ccco2)cc1 (stereo not drawn) ?
HIF-2a block: -28; Peg3 promoter: -26; MITF TRPM1 inh: -13; EBV LMP1 NFkB: 4; TROY signal inh: 11; TWEAK-Fn14 inh: -11

How did CC(=O)N1CCOc2ccc(S(=O)(=O)N(C)c3cccc(C)c3)cc21 do in these assays?
HIF-2a block: 7; Peg3 promoter: 14; MITF TRPM1 inh: 14; EBV LMP1 NFkB: -7; TROY signal inh: 10; TWEAK-Fn14 inh: 0

How did C[C@@H]1COC(=O)[C@H](Cc2ccc(F)cc2)CC/C=C/C[C@@H](CC(=O)N[C@@H](CO)Cc2ccccc2)C(=O)N1 do in these assays?
HIF-2a block: 13; Peg3 promoter: -4; MITF TRPM1 inh: -13; EBV LMP1 NFkB: -3; TROY signal inh: -16; TWEAK-Fn14 inh: -20

What do the screens show for `Cc1cccc(NC(=O)CN2CCN(C(=O)CN3C(=O)NC4(CCCCC4C)C3=O)CC2)c1C` (stereo not drawn)?
HIF-2a block: 6; Peg3 promoter: 22; MITF TRPM1 inh: -11; EBV LMP1 NFkB: 5; TROY signal inh: -10; TWEAK-Fn14 inh: 3

Results for CC1CC2(C)Oc3ccccc3CC2C(C)C1CNCCCN(C)C (stereo not drawn) ?
HIF-2a block: 84*; Peg3 promoter: 107*; MITF TRPM1 inh: 97*; EBV LMP1 NFkB: -32; TROY signal inh: 8; TWEAK-Fn14 inh: -34; Mdm2-MdmX confirm: 101*; HIF-2a conf: 6; HIF-1a counter: 105*

Results for COc1ccccc1C(=O)NCCC(=O)N1CCN(c2cccc(C(F)(F)F)c2)CC1 ?
HIF-2a block: 3; Peg3 promoter: 18; MITF TRPM1 inh: -12; EBV LMP1 NFkB: 5; TROY signal inh: 2; TWEAK-Fn14 inh: -6
